For 38 compounds, Inhibition results are on record in ChEMBL document CHEMBL4513135, “CO-ADD screening of IQOG CSIS (Spain) compounds”.

One may read the Inhibition as the drop in the measured response relative to a control, in per cent.

Measured potencies and affinities stand elsewhere.

One assay concerns Klebsiella pneumoniae. The settings on record: Concentration 32 ug.mL-1; ASSAY_TEST Inhibition of Bacterial Growth; detection method Absorption (OD600); MEDIA CAMHB; plate type 384well; NBS; CORNING #3640; time 18 hr.
A further assay relates to Candida albicans. The settings on record: 32 ug/mL.
Another assay deals with Cryptococcus neoformans. The settings on record: Concentration 32 ug.mL-1; ASSAY_TEST Inhibition of Fungal Growth; detection method Resazurin; Absorption (OD600-OD570); plate type 384well; NBS; CORNING #3640. In general terms: Alamar Blue is a resazurin reagent that responds to reducing activity.

Regarding `COc1ccc(C2c3c(ccc4ccccc34)OC(=N)C2(Br)C#N)cc1OC` (centres undefined), the Inhibition in the assay with Klebsiella pneumoniae was 2.61%; with Candida albicans it was 7.63%; in the assay with Cryptococcus neoformans it was -66.17%.

Regarding `COC(=O)C1(NC(=O)c2ccccc2)CC1c1ccccc1` (centres undefined), the Inhibition in the assay with Klebsiella pneumoniae was 3.5%; with Candida albicans, 0.07%; in the assay with Cryptococcus neoformans, -1.1%.

On to `N#CC1(Br)C(=N)Oc2ccc3ccccc3c2C1c1cccc([N+](=O)[O-])c1` (centres undefined), for which the Inhibition in the assay on Klebsiella pneumoniae was 16.38%; in the assay on Candida albicans, 11.2%; in the assay with Cryptococcus neoformans, -26.58%.

`CCOC(=O)C1=C(C)OC(N)=C(C#N)C1c1ccco1` (centres undefined): the Inhibition in the assay with Klebsiella pneumoniae is 6.85%; in the assay on Candida albicans, 1.71%; in the assay with Cryptococcus neoformans it was -29.39%.

For `Cn1cc(C(=O)NN)c2ccccc21`, the Inhibition in the assay with Klebsiella pneumoniae is 3.16%; with Candida albicans, 4.47%; in the assay with Cryptococcus neoformans, 7.89%.

Regarding `Cc1ccc(C2CC2(N)C(=O)O)cc1.Cl` (centres undefined), the Inhibition was 13.97% with Klebsiella pneumoniae, 1.46% with Candida albicans and -7.69% with Cryptococcus neoformans.

On to `COc1nc2ccc(C)cc2cc1C=O`, for which the Inhibition with Klebsiella pneumoniae was -5.34%; in the assay on Candida albicans it was 5.7%; in the assay with Cryptococcus neoformans, -4.83%.

`Cn1c(C(=O)NCc2ccccc2)cc2cc(OCCCC3CCN(Cc4ccccc4)CC3)ccc21`: the Inhibition was 8.4% in the assay with Klebsiella pneumoniae, 1.62% with Candida albicans and -77.02% in the assay with Cryptococcus neoformans.

Regarding `CCCC(=O)NCc1c(-c2ccc(Cl)cc2)nc2ccccn12`, the Inhibition with Klebsiella pneumoniae was -10.71%; with Candida albicans it was 1.27%; in the assay on Cryptococcus neoformans, -9.45%.

Regarding `O=C(N/N=C/c1c[nH]c2ccccc12)c1ccc(Cl)cc1`, the Inhibition was 14.79% in the assay on Klebsiella pneumoniae, 0.77% with Candida albicans and -0.09% in the assay on Cryptococcus neoformans.

Turning to `OCc1c(-c2ccc(Br)cc2)nc2ccccn12`, the values for the Inhibition in the assay on Klebsiella pneumoniae, in the assay on Candida albicans and with Cryptococcus neoformans were 16.84%, 4.83% and -4.79%, respectively.

With `C=C1CN(C)c2c(C#N)cc(C#N)c(=S)n21`, the Inhibition in the assay with Klebsiella pneumoniae was 3.88%; with Candida albicans, 4.91%; with Cryptococcus neoformans, -13.76%.

For `Clc1ccc(-c2cn3ccccc3n2)cc1`, the results for the Inhibition in the assay with Klebsiella pneumoniae, with Candida albicans and in the assay with Cryptococcus neoformans were 18.54%, -1.23% and -7.53%, respectively.

With `C#CCN(C)c1nc(OC)c(C#N)cc1C#N`, the figures for the Inhibition in the assay with Klebsiella pneumoniae, in the assay on Candida albicans and in the assay on Cryptococcus neoformans were 1.2%, 2.65% and -43.21%, respectively.

Regarding `COc1ccc(C2c3ccc4ccccc4c3Oc3nc4c(c(N)c32)CCCC4)c(OC)c1` (centres undefined), the figures for the Inhibition in the assay with Klebsiella pneumoniae, in the assay on Candida albicans and in the assay on Cryptococcus neoformans were 4.09%, 0.01% and -0.17%, respectively.

For `COc1ccc(C2C(C#N)=C(Cl)Oc3c2ccc2ccccc32)cc1OC` (centres undefined), the Inhibition in the assay with Klebsiella pneumoniae was -4.48%; with Candida albicans, 18.1%; in the assay on Cryptococcus neoformans it was -55.36%.

As for `O=C(Cc1c[nH]c2ccccc12)N/N=C/c1ccco1`, the Inhibition in the assay on Klebsiella pneumoniae is 10.08%; with Candida albicans it was -1.03%; in the assay with Cryptococcus neoformans, -6.47%.

Regarding `C#CCN(C)c1nc(NC2CCN(Cc3ccccc3)CC2)c(C#N)c(-c2ccccc2)c1C#N`, the Inhibition in the assay with Klebsiella pneumoniae is -4.36%; with Candida albicans, 3.34%; with Cryptococcus neoformans, -29.11%.

Turning to `O=C(O)c1cc2ccccc2[nH]1` [INDOLE-2-CARBOXYLIC ACID], the Inhibition with Klebsiella pneumoniae is 1.67%; in the assay on Candida albicans, 26.2%; with Cryptococcus neoformans it was -9.27%.

On to `N#Cc1c(N)nc2c(c1-c1ccccc1)CN(Cc1ccccc1)CC2`, for which the Inhibition in the assay on Klebsiella pneumoniae was 16.71%; with Candida albicans, 1.07%; with Cryptococcus neoformans, -3.99%.

Turning to `C#CCNc1nc(NCCC2CCN(Cc3ccccc3)CC2)c(C#N)cc1C#N`, the Inhibition was -4.95% in the assay with Klebsiella pneumoniae, 3.57% in the assay on Candida albicans and -89.93% in the assay with Cryptococcus neoformans.

`Cc1[nH]nc2c1C(c1ccc(O)c(O)c1)C(C#N)=C(N)O2` (centres undefined): the Inhibition in the assay on Klebsiella pneumoniae was 21.92%; with Candida albicans, 0.31%; in the assay with Cryptococcus neoformans, 0.65%.

As to `O=C(N[C@H]1CC[C@@H](Br)[C@@H](Br)C1)C(F)(F)F`, the Inhibition with Klebsiella pneumoniae was 11.37%; in the assay on Candida albicans it was 9.4%; in the assay with Cryptococcus neoformans it was -47.65%.

Take `Nc1c2c(nc3c1c1ccccc1n3Cc1ccccc1)CCCC2`: the Inhibition with Klebsiella pneumoniae is 9.09%; in the assay with Candida albicans it was 1.09%; with Cryptococcus neoformans, -84.21%.

As to `COc1ccccc1C1C(C#N)=C(N)Oc2c1ccc1ccccc21` (centres undefined), the Inhibition with Klebsiella pneumoniae is 8.71%; in the assay on Candida albicans, 1.78%; with Cryptococcus neoformans it was -34.5%.

For `C#CCN(C)Cc1cc2cc(OCCCC3CCN(Cc4ccc(OC)c5ncccc45)CC3)ccc2n1C`, the Inhibition with Klebsiella pneumoniae was -9.53%; with Candida albicans, 0.97%; in the assay on Cryptococcus neoformans it was -73.89%.

On to `COc1ccc(C2c3c(nc4c(c3N)CCCC4)Oc3ccc4ccccc4c32)cc1` (centres undefined), for which the values for the Inhibition in the assay on Klebsiella pneumoniae, in the assay with Candida albicans and in the assay on Cryptococcus neoformans were 8.01%, 0.67% and 1.85%, respectively.

`N#Cc1c(NC2CCC(Cc3ccccc3)CC2)nc(NC2CCN(Cc3ccccc3)CC2)c(C#N)c1-c1ccccc1` (centres undefined): the figures for the Inhibition with Klebsiella pneumoniae, in the assay with Candida albicans and in the assay with Cryptococcus neoformans were -7.01%, 2.46% and -20.4%, respectively.

With `O=C(N/N=C/c1ccc(Cl)cc1)c1cc2ccccc2[nH]1`, the Inhibition is -19.43% in the assay on Klebsiella pneumoniae, 3.28% in the assay on Candida albicans and -0.9% in the assay with Cryptococcus neoformans.

As for `CC(=O)Oc1cccc(C=C2N=C(c3ccccc3)OC2=O)c1`, the Inhibition in the assay on Klebsiella pneumoniae is 1.18%; in the assay on Candida albicans, 2.1%; in the assay with Cryptococcus neoformans it was -5.65%.

On to `CN1C/C(=C\Cl)n2c1c(C#N)cc(C#N)c2=O`, for which the figures for the Inhibition with Klebsiella pneumoniae, with Candida albicans and in the assay on Cryptococcus neoformans were 5.49%, 1.11% and -52.5%, respectively.

In the case of `CCOc1nc(N)c(C#N)cc1C#N`, the Inhibition is 12.55% in the assay on Klebsiella pneumoniae, 44.3% with Candida albicans and -83.12% with Cryptococcus neoformans.

Consider `NNC(=O)CCc1c[nH]c2ccccc12`, for which the Inhibition with Klebsiella pneumoniae was 5.25%; in the assay on Candida albicans, 0.67%; with Cryptococcus neoformans it was -3.69%.

Consider `O=C(Cc1c[nH]c2ccccc12)NNCc1ccccc1`, for which the Inhibition with Klebsiella pneumoniae is 1.88%; in the assay with Candida albicans, 0.22%; in the assay on Cryptococcus neoformans it was -1.3%.

In the case of `CCOC(=O)c1c[nH]c2ccc(OCc3ccccc3)cc12`, the Inhibition was 12.72% with Klebsiella pneumoniae, 0.34% in the assay on Candida albicans and -4.09% with Cryptococcus neoformans.

Turning to `CCOC(=O)C1=C(C)NC(N)=C(C#N)C1c1ccc([N+](=O)[O-])cc1` (centres undefined), the Inhibition was 14.21% in the assay on Klebsiella pneumoniae, 2.04% in the assay with Candida albicans and -47.11% with Cryptococcus neoformans.

For `COc1ccc2c(c1)cc(C(=O)Nc1ccccc1)n2C`, the Inhibition with Klebsiella pneumoniae was 8.32%; with Candida albicans, 2.05%; with Cryptococcus neoformans it was -38.47%.

Take `CCOC(=O)N/N=C/c1ccccc1`: the Inhibition with Klebsiella pneumoniae was 8.83%; with Candida albicans, 4.9%; in the assay with Cryptococcus neoformans, -5.96%.
